In PubChem BioAssay (EPA / NIEHS):
Results filed as inconclusive are left out. Active and inactive are the calls of the source. How the source made its calls: active means hit-call score of the fitted dose curve at least 0.9, where 1 is the maximum; inconclusive means response in the unintended direction; inactive means score below 0.9.

Key:
[1] = target: rat Adenylate Cyclase, Forskolin Stimulated, Adcy5 (gene 64532) (UniProt Q04400); test: NVS_ENZ_rACFSKBinding: NovaScreen (NVS) Enzymatic Assay for rat Adenylate Cyclase, Forskolin Stimulated (AID 2283232)
Chain of rat Adenylate Cyclase, Forskolin Stimulated, Adcy5 (gene 64532) (Q04400 whole entry, looked up): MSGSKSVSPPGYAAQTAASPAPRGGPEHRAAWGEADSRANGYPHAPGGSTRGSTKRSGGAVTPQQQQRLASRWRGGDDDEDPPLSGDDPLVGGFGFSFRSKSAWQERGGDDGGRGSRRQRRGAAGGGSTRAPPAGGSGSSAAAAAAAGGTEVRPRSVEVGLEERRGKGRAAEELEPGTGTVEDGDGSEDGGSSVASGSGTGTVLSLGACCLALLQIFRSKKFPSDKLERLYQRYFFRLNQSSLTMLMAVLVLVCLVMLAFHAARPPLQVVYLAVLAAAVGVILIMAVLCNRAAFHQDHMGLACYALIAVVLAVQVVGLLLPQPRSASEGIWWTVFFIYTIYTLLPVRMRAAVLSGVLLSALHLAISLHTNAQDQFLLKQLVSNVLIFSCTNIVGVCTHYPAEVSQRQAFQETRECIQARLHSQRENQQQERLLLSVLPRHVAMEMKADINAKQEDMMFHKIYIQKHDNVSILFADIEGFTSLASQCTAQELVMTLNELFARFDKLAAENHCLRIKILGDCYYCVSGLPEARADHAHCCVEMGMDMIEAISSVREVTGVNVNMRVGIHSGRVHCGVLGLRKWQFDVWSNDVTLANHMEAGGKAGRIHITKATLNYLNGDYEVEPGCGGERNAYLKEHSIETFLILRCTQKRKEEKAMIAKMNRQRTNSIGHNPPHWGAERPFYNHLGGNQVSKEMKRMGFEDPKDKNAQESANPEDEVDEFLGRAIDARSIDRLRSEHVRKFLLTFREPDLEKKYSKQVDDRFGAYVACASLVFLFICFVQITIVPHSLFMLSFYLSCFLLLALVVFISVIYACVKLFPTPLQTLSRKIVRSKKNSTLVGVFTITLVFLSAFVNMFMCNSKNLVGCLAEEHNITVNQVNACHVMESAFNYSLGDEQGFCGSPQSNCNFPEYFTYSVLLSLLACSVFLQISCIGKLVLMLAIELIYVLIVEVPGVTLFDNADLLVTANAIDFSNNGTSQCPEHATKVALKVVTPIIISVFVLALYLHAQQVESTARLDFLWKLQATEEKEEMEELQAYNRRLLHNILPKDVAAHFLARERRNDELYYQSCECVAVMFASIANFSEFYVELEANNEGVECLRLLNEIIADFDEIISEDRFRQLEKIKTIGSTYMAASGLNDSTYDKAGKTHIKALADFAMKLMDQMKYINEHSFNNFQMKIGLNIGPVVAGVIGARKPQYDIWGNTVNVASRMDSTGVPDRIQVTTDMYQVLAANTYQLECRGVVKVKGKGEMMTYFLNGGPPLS
Protocol: NVS_ENZ_rACFSKBinding is a biochemical, single-readout assay that uses extracted gene-proteins from Rat forebrain membranes in a tissue-based cell-free assay. Measurements were taken 1 hour after chemical dosing in a 48-well plate.NVS_ENZ_rACFSKBinding is one of one assay component(s) measured or calculated from the NVS_ENZ_rACFSKBinding assay. It is designed to make measurements of enzyme activity, a form of enzyme reporter, as detected with scintillation counting signals by Filter-based radiodetection technology.Data from the assay component NVS_ENZ_rACFSKBinding was analyzed into 1 assay endpoint. This assay endpoint, NVS_ENZ_rACFSKBinding, was analyzed in the positive analysis fitting direction relative to DMSO as the negative control and baseline of activity. Using a type of enzyme reporter, loss-of-signal activity can be used to understand changes in the enzymatic activity as they relate to the gene Adcy5. Furthermore, this assay endpoint can be referred to as a primary readout, because this assay has produced multiple assay endpoints where this one serves a enzymatic activity function. To generalize the intended target to other relatable targets, this assay endpoint is annotated to the lyase intended target family, where the subfamily is adenylyl cyclase.
(§1) Binding assays used specific radioligands (tritiated, iodinated) with non-radioactive competitive displacement ligands in agonist or antagonist protocols (as indicated) and various reference compounds and inhibitors to titrate specific binding to receptors and transporters. Most enzyme assays (CYPs, kinases, phosphatases, proteases, HDACs) used recombinant protein and specific substrates (fluorescence mostly, some colorimetric and radioactive) and inhibitors, followed by a biochemical separation of substrate and product. All assays for the biochemical HTS were initially run in duplicate at a single concentration (10 uM for CYP450 assays and 25 uM for all others). Assay-chemical combinations meeting a pre-defined threshold (e.g., 30% inhibition and other criteria defined below) were then run in singleton concentration-response format with maximum concentration of 20 uM for CYPs and 50 uM for all others. Each assay was run with positive and negative controls, and concurrent controls on every plate. The follow-up (secondary) screen tested active chemical-pairs in concentration series, as well as a few additional assays not tested in the primary screen, some selected negative inactives, and several cases re-run in the concentration series for confirmatory purposes.

[2] = target: rat Acetylcholinesterase (AChE), Ache (gene 83817) (UniProt P37136); test: NVS_ENZ_rAChE: NovaScreen (NVS) Enzymatic Assay for rat Acetylcholinesterase (AChE) (AID 2283233)
Chain of rat Acetylcholinesterase (AChE), Ache (gene 83817) (P37136 whole entry, looked up): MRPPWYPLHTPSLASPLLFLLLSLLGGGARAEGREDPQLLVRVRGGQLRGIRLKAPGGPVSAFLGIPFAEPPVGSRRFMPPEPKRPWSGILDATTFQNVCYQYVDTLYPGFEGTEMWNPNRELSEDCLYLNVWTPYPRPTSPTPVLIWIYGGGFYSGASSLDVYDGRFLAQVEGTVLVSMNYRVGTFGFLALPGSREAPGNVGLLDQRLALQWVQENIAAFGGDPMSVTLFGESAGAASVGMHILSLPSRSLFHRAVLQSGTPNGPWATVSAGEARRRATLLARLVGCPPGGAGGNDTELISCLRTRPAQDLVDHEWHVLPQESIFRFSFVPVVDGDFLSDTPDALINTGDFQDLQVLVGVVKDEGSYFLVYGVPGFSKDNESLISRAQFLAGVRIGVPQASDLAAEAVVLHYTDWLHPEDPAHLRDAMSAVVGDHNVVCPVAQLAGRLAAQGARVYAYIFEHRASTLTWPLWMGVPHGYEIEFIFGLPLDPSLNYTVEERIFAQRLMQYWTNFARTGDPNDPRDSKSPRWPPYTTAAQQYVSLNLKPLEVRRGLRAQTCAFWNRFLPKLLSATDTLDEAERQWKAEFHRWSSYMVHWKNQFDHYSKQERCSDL
Protocol: NVS_ENZ_rAChE is a biochemical, single-readout assay that uses extracted gene-proteins from Rat brain membranes in a tissue-based cell-free assay. Measurements were taken 0.33 hour after chemical dosing in a 96-well plate.NVS_ENZ_rAChE is one of one assay component(s) measured or calculated from the NVS_ENZ_rAChE assay. It is designed to make measurements of enzyme activity, a form of enzyme reporter, as detected with absorbance signals by Colorimetric technology.Data from the assay component NVS_ENZ_rAChE was analyzed into 1 assay endpoint. This assay endpoint, NVS_ENZ_rAChE, was analyzed in the positive analysis fitting direction relative to DMSO as the negative control and baseline of activity. Using a type of enzyme reporter, loss-of-signal activity can be used to understand changes in the enzymatic activity as they relate to the gene Ache. Furthermore, this assay endpoint can be referred to as a primary readout, because this assay has produced multiple assay endpoints where this one serves a enzymatic activity function. To generalize the intended target to other relatable targets, this assay endpoint is annotated to the esterase intended target family, where the subfamily is acetylcholinesterase.
as §1

[3] = target: rat Constitutive Nitric Oxide Synthase (CNOS), Nos1 (gene 24598) (UniProt P29476); test: NVS_ENZ_rCNOS: NovaScreen (NVS) Enzymatic Assay for rat Constitutive Nitric Oxide Synthase (CNOS) (AID 2283236)
Chain of rat Constitutive Nitric Oxide Synthase (CNOS), Nos1 (gene 24598) (P29476 whole entry, looked up): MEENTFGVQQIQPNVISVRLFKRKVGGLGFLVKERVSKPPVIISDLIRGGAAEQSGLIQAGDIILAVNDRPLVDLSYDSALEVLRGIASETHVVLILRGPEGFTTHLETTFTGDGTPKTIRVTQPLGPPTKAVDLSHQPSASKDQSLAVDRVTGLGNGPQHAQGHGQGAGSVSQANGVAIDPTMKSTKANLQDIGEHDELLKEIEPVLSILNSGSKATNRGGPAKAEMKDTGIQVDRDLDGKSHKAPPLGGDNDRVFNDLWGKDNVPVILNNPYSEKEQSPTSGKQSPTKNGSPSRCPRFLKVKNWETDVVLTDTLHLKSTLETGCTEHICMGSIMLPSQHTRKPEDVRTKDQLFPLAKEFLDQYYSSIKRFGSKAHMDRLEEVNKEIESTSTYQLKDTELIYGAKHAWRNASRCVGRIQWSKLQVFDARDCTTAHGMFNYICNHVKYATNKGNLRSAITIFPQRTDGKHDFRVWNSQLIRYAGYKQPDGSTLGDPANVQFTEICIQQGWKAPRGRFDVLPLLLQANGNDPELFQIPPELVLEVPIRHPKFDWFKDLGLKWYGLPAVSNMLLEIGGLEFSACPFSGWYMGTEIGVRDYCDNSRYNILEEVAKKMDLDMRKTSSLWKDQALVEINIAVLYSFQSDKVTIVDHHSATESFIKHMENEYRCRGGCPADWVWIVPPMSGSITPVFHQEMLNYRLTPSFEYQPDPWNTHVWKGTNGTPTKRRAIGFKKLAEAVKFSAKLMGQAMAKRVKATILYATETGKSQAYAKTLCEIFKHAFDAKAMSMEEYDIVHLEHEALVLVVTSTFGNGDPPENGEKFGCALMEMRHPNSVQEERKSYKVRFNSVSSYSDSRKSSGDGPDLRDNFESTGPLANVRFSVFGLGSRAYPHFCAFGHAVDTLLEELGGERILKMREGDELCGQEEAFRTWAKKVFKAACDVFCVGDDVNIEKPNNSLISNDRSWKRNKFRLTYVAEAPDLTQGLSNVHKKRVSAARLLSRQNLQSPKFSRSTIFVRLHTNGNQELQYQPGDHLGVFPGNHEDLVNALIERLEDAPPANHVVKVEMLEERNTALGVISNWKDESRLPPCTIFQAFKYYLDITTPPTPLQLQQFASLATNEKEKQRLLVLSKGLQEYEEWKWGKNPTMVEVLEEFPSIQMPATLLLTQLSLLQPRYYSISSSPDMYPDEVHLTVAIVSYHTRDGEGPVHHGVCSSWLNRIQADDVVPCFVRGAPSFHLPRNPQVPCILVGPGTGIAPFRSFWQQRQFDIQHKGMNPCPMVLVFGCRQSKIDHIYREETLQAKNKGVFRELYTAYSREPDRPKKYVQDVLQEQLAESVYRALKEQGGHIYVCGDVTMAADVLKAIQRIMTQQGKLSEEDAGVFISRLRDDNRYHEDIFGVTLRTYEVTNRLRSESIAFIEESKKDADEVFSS
How it was run: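 Enzyme activity in rat brain membrane preparation, read 1 h after dosing by filter-based radiometric scintillation counting. Primary screen in duplicate at 25 uM; actives (e.g., ≥30% inhibition) then run in concentration-response up to 50 uM.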

[4] = target: rat Monoamine Oxidase, MAO-B, Central (MAOBC), Maob (gene 25750) (UniProt P19643); test: NVS_ENZ_rMAOBC: NovaScreen (NVS) Enzymatic Assay for rat Monoamine Oxidase, MAO-B, Central (MAOBC) (AID 2283238)
Chain of rat Monoamine Oxidase, MAO-B, Central (MAOBC), Maob (gene 25750) (P19643 whole entry, looked up): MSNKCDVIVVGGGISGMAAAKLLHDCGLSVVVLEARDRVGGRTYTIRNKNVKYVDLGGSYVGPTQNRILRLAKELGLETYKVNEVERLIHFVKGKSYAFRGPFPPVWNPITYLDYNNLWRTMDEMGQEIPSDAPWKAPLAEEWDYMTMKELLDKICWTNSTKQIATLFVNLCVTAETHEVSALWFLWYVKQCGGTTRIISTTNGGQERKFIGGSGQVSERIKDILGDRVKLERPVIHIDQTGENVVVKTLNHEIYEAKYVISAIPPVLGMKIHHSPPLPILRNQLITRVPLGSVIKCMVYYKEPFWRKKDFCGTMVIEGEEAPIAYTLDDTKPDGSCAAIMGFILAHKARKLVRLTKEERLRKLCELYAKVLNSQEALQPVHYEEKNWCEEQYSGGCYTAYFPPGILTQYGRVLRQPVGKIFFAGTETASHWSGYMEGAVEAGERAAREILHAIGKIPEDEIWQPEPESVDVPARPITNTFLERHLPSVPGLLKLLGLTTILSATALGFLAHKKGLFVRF
Protocol: NVS_ENZ_rMAOBC is a biochemical, single-readout assay that uses extracted gene-proteins from Rat brain in a tissue-based cell-free assay. Measurements were taken 1.17 hours after chemical dosing in a 96-well plate.NVS_ENZ_rMAOBC is one of one assay component(s) measured or calculated from the NVS_ENZ_rMAOBC assay. It is designed to make measurements of enzyme activity, a form of enzyme reporter, as detected with scintillation counting signals by Lysate-based radiodetection technology.Data from the assay component NVS_ENZ_rMAOBC was analyzed into 1 assay endpoint. This assay endpoint, NVS_ENZ_rMAOBC, was analyzed in the positive analysis fitting direction relative to DMSO as the negative control and baseline of activity. Using a type of enzyme reporter, loss-of-signal activity can be used to understand changes in the enzymatic activity as they relate to the gene Maob. Furthermore, this assay endpoint can be referred to as a primary readout, because this assay has produced multiple assay endpoints where this one serves a enzymatic activity function. To generalize the intended target to other relatable targets, this assay endpoint is annotated to the oxidoreductase intended target family, where the subfamily is monoamine oxidase.
as §1

[5] = target: bovine Dopamine Receptor (DR), Non-selective Binding, DRD1 (gene 281125) (UniProt Q95136); test: NVS_GPCR_bDR_NonSelective: NovaScreen (NVS) G Protein-Coupled Receptor Assay for bovine Dopamine Receptor (DR), Non-selective Binding (AID 2283241)
Chain of bovine Dopamine Receptor (DR), Non-selective Binding, DRD1 (gene 281125) (Q95136 whole entry, looked up): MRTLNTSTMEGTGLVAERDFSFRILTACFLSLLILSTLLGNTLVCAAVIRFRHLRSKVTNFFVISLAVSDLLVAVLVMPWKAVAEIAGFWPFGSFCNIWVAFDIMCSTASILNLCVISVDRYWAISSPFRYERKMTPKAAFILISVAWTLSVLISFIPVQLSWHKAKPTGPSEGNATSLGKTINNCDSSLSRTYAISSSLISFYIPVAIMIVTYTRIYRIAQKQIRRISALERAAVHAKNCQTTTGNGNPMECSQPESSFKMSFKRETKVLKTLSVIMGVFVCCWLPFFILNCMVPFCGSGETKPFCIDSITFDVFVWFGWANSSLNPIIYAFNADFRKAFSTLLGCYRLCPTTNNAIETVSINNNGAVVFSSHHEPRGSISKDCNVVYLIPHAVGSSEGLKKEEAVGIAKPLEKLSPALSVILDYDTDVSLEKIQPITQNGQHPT
How it was run: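 Bovine striatal membranes; radioligand displacement read by filtration and scintillation counting 1 h after dosing, loss of signal vs DMSO. Screened in duplicate at 25 uM, then concentration-response for hits.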

[6] = target: rat Catechol-O-Methyl Transferase (COMT), Comt (gene 24267) (UniProt P22734); test: NVS_ENZ_rCOMT: NovaScreen (NVS) Enzymatic Assay for rat Catechol-O-Methyl Transferase (COMT) (AID 2283235)
How it was run: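 Cell-free enzyme activity with protein extracted from rat dorsal striatum, measured by HPLC with absorbance detection. Compounds screened at 25 uM in duplicate; actives then run in concentration-response up to 50 uM, loss of signal versus DMSO.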

[7] = system: rat Monoamine Oxidase, MAO-A, Peripheral (MAOAP), gene 29253; test: NVS_ENZ_rMAOAP: NovaScreen (NVS) Enzymatic Assay for rat Monoamine Oxidase, MAO-A, Peripheral (MAOAP) (AID 2283237)
How it was run: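 Rat liver mitochondrial membranes served as the MAO-A source, with enzyme activity measured by radiometric scintillation counting 1.17 hours after dosing. Loss of signal was fitted against DMSO; primary screen used 25 uM in duplicate, follow-up used concentration series.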

[8] = target: sheep Cyclooxygenase-2 (Cox2), PTGS2 (gene 443460) (UniProt P79208); test: NVS_ENZ_oCOX2: NovaScreen (NVS) Enzymatic Assay for sheep Cyclooxygenase-2 (Cox2) (AID 2283231)
Chain of sheep Cyclooxygenase-2 (Cox2), PTGS2 (gene 443460) (P79208 whole entry, looked up): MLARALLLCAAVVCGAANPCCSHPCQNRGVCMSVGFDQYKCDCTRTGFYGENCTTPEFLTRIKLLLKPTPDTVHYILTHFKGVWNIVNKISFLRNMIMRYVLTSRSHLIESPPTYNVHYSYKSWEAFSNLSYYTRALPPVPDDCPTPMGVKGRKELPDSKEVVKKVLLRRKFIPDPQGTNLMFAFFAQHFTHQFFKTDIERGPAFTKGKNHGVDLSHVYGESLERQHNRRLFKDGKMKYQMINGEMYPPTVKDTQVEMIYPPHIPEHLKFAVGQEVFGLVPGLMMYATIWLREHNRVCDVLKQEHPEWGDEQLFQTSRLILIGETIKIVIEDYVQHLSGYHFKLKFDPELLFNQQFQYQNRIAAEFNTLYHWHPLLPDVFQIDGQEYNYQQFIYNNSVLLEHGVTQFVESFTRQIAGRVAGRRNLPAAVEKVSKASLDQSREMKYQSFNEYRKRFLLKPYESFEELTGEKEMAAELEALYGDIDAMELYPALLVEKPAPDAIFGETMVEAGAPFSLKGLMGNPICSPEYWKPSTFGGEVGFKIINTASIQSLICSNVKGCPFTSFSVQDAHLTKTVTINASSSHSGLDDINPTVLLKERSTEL
Protocol: NVS_ENZ_oCOX2 is a biochemical, single-readout assay that uses extracted gene-proteins from Ovine placenta in a tissue-based cell-free assay. Measurements were taken 0.66 hour after chemical dosing in a 96-well plate.NVS_ENZ_oCOX2 is one of one assay component(s) measured or calculated from the NVS_ENZ_oCOX2 assay. It is designed to make measurements of enzyme activity, a form of enzyme reporter, as detected with absorbance signals by Colorimetric technology.Data from the assay component NVS_ENZ_oCOX2 was analyzed into 1 assay endpoint. This assay endpoint, NVS_ENZ_oCOX2, was analyzed in the positive analysis fitting direction relative to DMSO as the negative control and baseline of activity. Using a type of enzyme reporter, loss-of-signal activity can be used to understand changes in the enzymatic activity as they relate to the gene PTGS2. Furthermore, this assay endpoint can be referred to as a primary readout, because this assay has produced multiple assay endpoints where this one serves a enzymatic activity function. To generalize the intended target to other relatable targets, this assay endpoint is annotated to the oxidoreductase intended target family, where the subfamily is cyclooxygenase.
as §1

[9] = target: sheep Cyclooxygenase-1 (Cox1), PTGS1 (gene 443551) (UniProt P05979); test: NVS_ENZ_oCOX1: NovaScreen (NVS) Enzymatic Assay for sheep Cyclooxygenase-1 (Cox1) (AID 2283239);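 further: actives reduce cyclooxygenase activity so potencies are for inhibitors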
How it was run: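 Tested in duplicate at 25 uM, then in concentration series if active, against seminal vesicle extract from sheep. Enzyme activity was measured colorimetrically at 0.66 hour and normalised to DMSO.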

SMILES: CCCCCCCCn1sccc1=O
- AC50 [1]: 26 µM (active)

SMILES: CCOC(=O)[C@]1(c2ccccc2)Oc2ccccc2[C@@H]1N
- AC50 [2]: 17.2 µM (active)
- outcome [3]: inactive
- AC50 [4]: 10.2 µM (active)
- AC50 [5]: 1.04 µM (active)

SMILES: COP(=S)(OC)SCN1C(=O)c2ccccc2C1=O
- outcome [2]: inactive
- AC50 [3]: 3.44 µM (active)
- outcome [4]: inactive

SMILES: Oc1ccc2ccc3cccc4ccc1c2c34
- AC50 [6]: 25 µM (active)
- AC50 [7]: 1.18 µM (active)

SMILES: O=C(N[C@H](c1ccccc1)[C@@H]1CN2CCC1CC2)c1c(Cl)ccc(C(F)(F)F)c1Cl
- AC50 [7]: 50.6 µM (active)
- AC50 [5]: 29.1 µM (active)

SMILES: CN(C)c1ccc(C(=O)c2ccc(N(C)C)cc2)cc1
- AC50 [8]: 13 µM (active)
- AC50 [7]: 7.24 µM (active)
- AC50 [4]: 7.63 µM (active)
- AC50 [9]: 25.2 µM (active)

SMILES: CC(C)(C)OOC(=O)c1ccccc1
- outcome [8]: inactive
- outcome [4]: inactive

SMILES: CCN(CC)CCO
- outcome [7]: inactive

SMILES: CNC(=O)Oc1cccc2c1OC(C)(C)C2
- AC50 [2]: 0.464 µM (active)

SMILES: CC(C)(O)c1cnn2c(-c3ccc(F)c(-c4c(F)cccc4C#N)c3)cnc2n1
- outcome [1]: inactive
- outcome [7]: inactive
- outcome [4]: inactive

SMILES: Cc1ccc([N+](=O)[O-])cc1
- outcome [8]: inactive

SMILES: Nc1ccc(Cl)cc1N
- AC50 [9]: 4.69 µM (active)

SMILES: O=[N+]([O-])C(Br)(CO)CO
- AC50 [1]: 21.3 µM (active)
- AC50 [2]: 35.2 µM (active)
- AC50 [4]: 35.6 µM (active)

SMILES: CN(C)C(=O)Nc1ccc(Cl)cc1
- outcome [2]: inactive

SMILES: CCCCOC(=O)c1ccccc1C(=O)OCc1ccccc1
- outcome [3]: inactive

SMILES: O=P(OCCCl)(OCCCl)OCCCl
- outcome [8]: inactive

SMILES: CCCCCCCCOC(=O)c1ccc(C(=O)OCCCCCCCC)c(C(=O)OCCCCCCCC)c1
- outcome [2]: inactive
